# p53 reactivator = restores transcriptional activity of mutant p53; H1299 p53-A138V BP100-luciferase reporter, luminescence, 24 h; Potency, µM (series often up to 92.2 µM), inactives show top-dose activity change, positive = activation, actives largely listed as activators; 320,000 compounds, 0.063% hits; active = well fitted activation curve with a large enough effect; inconclusive = small, poorly fitted or top-dose-only effect; inactive = no such curve, though single readings can be large or run the other way; also: potency is read from the fitted curve at half-maximal effect; % of control where 0% means no effect; nearly all actives have a fitted effect of over 45% in size
#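 H1299 (p53-null), stable ts p53-A138V + BP100-Luc; 1000 cells/well, Opti-MEM/10% FBS; cpd 4 pt, 1:5; 24 h, 37 deg C, 5% CO2; detection reagent 10 min RT; luminescence.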
# MLL CXXC-DNA inh = blocks binding of human MLL CXXC domain to DNA | Q03164 | MLL-CXXC / FITC-HOXA9 DNA fluorescence polarization | Potency, µM (series often up to 115 µM), for inactives: at the top dose activity change, negative = inhibition, usual class: inhibitors | 290,000 compounds, 0.037% hits; active = well fitted inhibition curve with a large enough effect in the polarisation, with a control signal flat, not every such curve was filed as active; inconclusive = small, poorly fitted or top-dose-only effect, or effect the other way, or a change in a side signal; inactive = no such curve, though single readings can be large or run the other way; the % refers to the polarisation; also: potency is read from the fitted curve at half-maximal effect
#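 Purified MLL-CXXC (added from a 7 uM solution) was preincubated 5 min at ambient with pinned compounds in 50 mM Tris-HCl pH 7.5, 50 mM NaCl, 1 mM DTT, 0.05% BSA. Fluorescein-labeled HOX-A9 DNA (50 nM solution) followed, 30 min, then polarization read.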
# Menin-MLL FL inh = inhibitors of human menin-MLL interaction, wild-type MLL peptide. Fluorescence polarization, fluorescein-MLL peptide displacement from menin. FP activity change, % at 61.4 µM. 290,000 tested, under 10 active; active = well fitted curve in the direction sought with a large enough effect in the polarisation, not every such curve was filed as active; inconclusive = small, poorly fitted or top-dose-only effect, or effect the other way, or a change in a side signal; inactive = no such curve, though single readings can be large or run the other way; the % refers to the polarisation; also: % of control where 0% means no effect
# Menin MLL FP TR = menin-MLL binding inhibition, Texas Red mutant peptide; Potency, µM (doses to about 61.6 µM), without a hit: at the top dose FP activity change, negative = inhibition, usual class: inhibitors; 270,000 compounds, 0.23% hits; Menin + Texas Red MLL mutant peptide, fluorescence polarization; AID 1768; active = well fitted inhibition curve with a large enough effect in the polarisation, with a control signal flat, not every such curve was filed as active; inconclusive = small, poorly fitted or top-dose-only effect, or effect the other way, or a change in a side signal; inactive = no such curve, though single readings can be large or run the other way; the % refers to the polarisation; also: potency is read from the fitted curve at half-maximal effect; % of control where 0% means no effect
# ClpP mod = qHTS Assay for Activators of ClpP | ATP-dependent Clp protease proteolytic subunit (Bacillus subtilis (strain 168)), P80244 | purified B. subtilis ClpP, FRET peptide cleavage, 20 min | Potency, µM (highest dose often 57.5 µM), for the others: at the highest dose activity change, negative = active | 340,000 compounds, 1.9% hits | AID 651965, 2013; active = well fitted falling curve with a large enough effect; inconclusive = small, poorly fitted or top-dose-only effect; inactive = no such curve, though single readings can be large or run the other way; also: potency is read from the fitted curve at half-maximal effect; the source files actives as falling curves though it sought activators and does not explain the sign; nearly all actives have a fitted effect of over 65% in size
# Target sequence (P80244 whole entry, looked up): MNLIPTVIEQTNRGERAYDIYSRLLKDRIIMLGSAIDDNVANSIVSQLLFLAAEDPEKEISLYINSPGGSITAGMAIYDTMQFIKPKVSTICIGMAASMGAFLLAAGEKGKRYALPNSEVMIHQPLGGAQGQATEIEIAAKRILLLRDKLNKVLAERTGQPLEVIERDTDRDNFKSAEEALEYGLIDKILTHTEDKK
#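 Purified B. subtilis ClpP, 10 microg/mL final in Tris/HCl pH8 with KCl, BSA, glycerol and Tween-20, cleaved an Abz/nitrotyrosine-quenched decapeptide. Fluorescence (ex 320, em 430) was read at 0 and 20 min at room temperature. Delta was normalized to 5.8 microM ADEP and DMSO/no-enzyme controls.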
# Numbers without * were called inactive; ? = inconclusive; / = no result shown; [ ] = remark or other dose. This excerpt belongs to a sample that is enriched for hits.
SMILES,p53 reactivator,MLL CXXC-DNA inh,Menin-MLL FL inh,Menin MLL FP TR,ClpP mod
COc1ccc(C)cc1N/C(N)=N/c1nc(C)cc(C)n1,6%,?,8,-8%,-3%
CN(C)c1ccc(/C=C/c2ccnc3c(Cl)cccc23)cc1,/,/,/,/,-2%
O=C(CCS(=O)(=O)c1ccc(Cl)cc1)NCCN1C(=O)S/C(=C\c2ccccc2F)C1=O,?,3%,5,2%,28µM*
COc1ccc(C(=O)C(CCC(CNC(C)(C)C)C(=O)c2ccc(OC)cc2)CNC(C)(C)C)cc1 (stereo not given),-15%,-1%,0,-2%,28µM*
COC(=O)N1C(C)=Cc2ccccc2C1CC(C)=O (stereo not given),/,/,2,-8%,/
Cc1ccc(CNC(=O)c2cc(=O)c3cc(C)c(C)cc3o2)cc1,/,/,/,/,0%
CC(c1ncncc1F)[C@](O)(Cn1cncn1)c1ccc(F)cc1F (stereo not given in full),/,4%,4,-9%,/
Cc1ccc2c(n1)sc1c(N)ncnc12,9%,-13%,1,-13%,32µM*
COc1ccc(NS(=O)(=O)c2ccc(NC(=O)C3CCCO3)cc2)cc1 (stereo not given),1%,-6%,-1,18%,-1%
O=C1CC(c2ccc(S(=O)(=O)N3CCCCC3)cc2)CN1 (stereo not given),4%,8%,0,24%,1%
O=C(CSc1ccccc1)Nc1ccc(-c2nc3ccccc3[nH]2)cc1,/,18%,1,?,-1%
CCOc1ccccc1NC(=O)N(Cc1ccc(F)cc1)C1CCN(CC)CC1,/,/,/,/,-1%
CCc1cc(C(=O)N2CCN(C(=O)c3ccco3)CC2)sc1C,-7%,/,/,/,28µM*
Cc1csc(NC(=O)CSc2nnc(NC(=O)COc3ccc(Cl)cc3)s2)n1,12%,13%,18,25µM*,1%
O=c1[nH]c2cc3c(cc2cc1C(c1nnnn1C1CCCCC1)N1CCSCC1)OCCO3 (stereo not given),-5%,-15%,7,11%,35µM*
Cc1ccc(S(=O)(=O)N2CCN(c3nc(-c4cncs4)nc4ccccc34)CC2)cc1,/,/,/,/,4%
CC1=C[C@@H](O)CC(C)(C)[C@@H]1/C=C/C(C)=C/C=C/C(C)=C/C=C/C=C(C)/C=C/C=C(C)/C=C/C1=C(C)C[C@H](O)CC1(C)C,/,6%,-2,-17%,/
Cc1c(Br)cnc2ccccc12,/,/,/,/,-2%
CC(C)CCNC(=O)c1cnn2c(C(F)(F)F)cc(-c3ccco3)nc12,-3%,-8%,14,?,-12%
CCc1nc2nc(C)cc(Nc3ccc(Br)cc3F)n2n1,/,/,/,/,0%
OCCNc1ncnc2c1c(-c1ccccc1)c(-c1ccccc1)n2Cc1ccco1,-1%,2%,0,?,28µM*
COc1cc(OC)cc(-n2c3nc4ccccc4nc3c3c(=O)n(CC4CCCO4)cnc32)c1 (stereo not given),9%,-1%,2,1%,-7%
CCOc1ccccc1NC(=O)CSc1ccc2nnc(CCNS(=O)(=O)c3ccccc3)n2n1,/,/,/,/,0%
CCCn1c(=O)[nH]c(=O)c2c1nc(-c1ccc(OC(F)F)c(OC)c1)n2CCOC,3%,10%,6,-2%,25µM*
Cn1c2ccccc2c2ncn(CCCN3CCOCC3)c(=O)c21,7%,4%,3,6%,25µM*
SMILES,p53 reactivator,MLL CXXC-DNA inh,Menin-MLL FL inh,Menin MLL FP TR,ClpP mod
COc1cccc(CN2Cc3cccc4c3[C@H](C=CC4)CC2=O)c1,/,/,/,/,-20%
Cc1ccc(C)c(S(=O)(=O)Nc2ccc(S(=O)(=O)Nc3ncccn3)cc2)c1,-1%,/,/,/,-1%
c1ccc2c3c([nH]c2c1)CCCC3,/,/,/,/,-13%
CCOc1cccc(C(=O)NC(=S)Nc2ccc(N3CCN(CC)CC3)cc2)c1,-2%,-2%,-8,7.1µM*,/
CCOc1ccccc1NC(=O)Cn1c(=O)nc(-c2ccccc2F)c2cc(Cl)ccc21,/,/,/,/,-5%
O=C(CCN1C(=O)C2C3C=CC(C3)C2C1=O)N1CCN(c2ccccn2)CC1 (stereo not given),-9%,12%,4,-14%,16µM*
CCn1c(=O)n(-c2ccc(F)c(Cl)c2)c(=O)c2c3c(sc21)CN(C(C)=O)CC3,/,/,/,/,-8%
Cc1ccc2nc(-c3ccccc3)cn2c1,-10%,?,0,-11%,14µM*
Cc1ccc(NC(=O)C(C)OC(=O)c2nc(Cl)ccc2Cl)cc1S(=O)(=O)N1CCOCC1 (stereo not given),/,/,/,/,-5%
Cc1ccc(S(=O)(=O)c2nnn3c2nc(NCc2ccc4c(c2)OCO4)c2sccc23)cc1C,/,/,/,/,20µM*
O=C(Nc1ccccc1C(=O)NCc1ccco1)c1ccco1,2%,2%,3,12%,-11%
C=C1NN(Cc2ccccc2)C(=O)N1c1ccc(OCc2ccccc2)cc1,/,/,/,/,0%
CCc1nc(C)cn1S(=O)(=O)c1ccc(Cl)c(Cl)c1OC,/,/,/,/,3%
Cc1cc(C)c(S(=O)(=O)Nc2cccc(-c3cn4ccccc4n3)c2)c(C)c1,/,/,/,/,28µM*
CC(C)n1ncc2c(C(=O)NCCc3ccc(F)cc3)cc(C3CC3)nc21,-9%,/,/,/,32µM*
O=C(CC1N=C2c3ccccc3N=C(SCC(=O)Nc3ccccc3F)N2C1=O)NCc1ccc2c(c1)OCO2 (stereo not given),/,/,/,/,-10%
Cc1ccc(C)c(NC(=O)Cn2c(=O)n(Cc3ccco3)c(=O)c3oc4ccccc4c32)c1,/,/,/,/,32µM*
Cc1ccc(S(=O)(=O)c2cc3c(=O)n4cccc(C)c4nc3n(Cc3ccco3)c2=N)cc1C,-4%,-5%,1,?,/
CCn1c(=NC(=O)c2ccc(S(=O)(=O)N3CCOCC3)cc2)sc2cccc(OC)c21,1%,1%,9,19%,32µM*
CC(C)(C)c1ccc(OCCn2c(CCNC(=O)C3CCCCC3)nc3ccccc32)cc1,/,/,/,/,-1%
CN(C)C(=O)COC(=O)c1ccccc1OCC(=O)Nc1ccc(Br)cc1,/,/,/,/,-2%
C(=C\c1ccccn1)/c1ccccc1,/,/,/,/,-5%
Cc1ccc(Cl)cc1NC(=O)c1ccc(NC(=O)N2CCSc3ncccc32)cc1,/,/,/,/,32µM*
